# PubChem BioAssay (NCI)
# Compounds without any hit were thinned out: in the full panel of roughly 83,000, 20% have a hit.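 Values shown are percent growth following 48 h exposure of cells in 96-well plates to a single concentration of compound; below 10 was considered active.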 A number with no mark means an inactive call. Active and inactive are the calls of the source.
# Key:
# Experiment in all cases: NCI-60 one-dose screen, 48 h (100 = growth as untreated, 0 = no growth, -100 = all killed)
# Conditions in all cases: 10 µM unless noted
# [1] = tested on: SR leukemia
# [2] = tested on: RPMI-8226 leukemia
# [3] = tested on: OVCAR-8 ovarian
# [4] = tested on: OVCAR-5 ovarian
# [5] = tested on: OVCAR-4 ovarian
# [6] = tested on: SK-OV-3 ovarian
# [7] = tested on: IGROV1 ovarian
# [8] = tested on: OVCAR-3 ovarian
# [9] = tested on: HS 578T breast
# [10] = tested on: NCI/ADR-RES ovarian
# [11] = tested on: T-47D breast
# [12] = tested on: BT-549 breast
# [13] = tested on: MDA-MB-435 melanoma
# [14] = tested on: SW-620 colon
# [15] = tested on: MCF7 breast
# [16] = tested on: HCT-116 colon
# [17] = tested on: HCC-2998 colon
# [18] = tested on: KM12 colon
Structure (SMILES),growth [1],growth [2],growth [3],growth [4],growth [5],growth [6] [%],growth [7],growth [8],growth [9],growth [10],growth [11],growth [12] [%],growth [13],growth [14],growth [15],growth [16],growth [17],growth [18]
CCc1cccc2c3c(sc12)C(c1ccc(Cl)cc1)C(C#N)=C(/N=C/c1ccc(Cl)cc1)O3 (stereo not drawn),13.9%,8.79% (active),28.1%,32.9%,79.1%,55.4,28.1%,-14.2% (active),8.08% (active),5.33% (active),25.7%,51.7,-58.4% (active),29.3%,15.8%,22.2%,7.72% (active),13.2%
CC1(C)CC[C@]2(C(=O)N3CCOCC3)CC[C@]3(C)C(=CC[C@@H]4[C@@]5(C)C/C(=C/c6ccco6)C(=O)C(C)(C)[C@@H]5CC[C@]43C)[C@@H]2C1,44.6%,55.6%,91.3%,96.8%,60.9%,109,86.7%,86.9%,83.5%,96.6%,75.7%,97.4,88.7%,74.1%,64%,62.1%,103%,95.7%
O=C1CCC(N2C(=O)c3ccc(NS(=O)(=O)c4ccccc4OC(F)(F)F)cc3C2=O)C(=O)N1 (stereo not drawn),77.4%,61%,10.9%,85.3%,22.8%,82.3,23.5%,86.2%,13.7%,19.7%,16.2%,14.8,64.4%,20.2%,44.5%,96.8%,11%,40.6%
O=C(NNc1nc2cc(F)ccc2n2c(CN3CC4CNCC4C3)ccc12)c1cnccn1 (stereo not drawn),12.9%,46.7%,14.3%,43.1%,23.8%,23.4,24.2%,36.9%,72.5%,84.8%,37.8%,35.3,26.1%,23%,12.2%,16.4%,32.1%,16.8%
NS(=O)(=O)c1ccc(Nc2nc(N/N=C/c3c[nH]c4ccccc34)nc(Nc3ccccc3)n2)cc1,12.1%,-5.69% (active),37.8%,87.8%,59.7%,90.8,33.9%,26.7%,42.2%,93.5%,35.3%,48.8,31.3%,49%,18.8%,15.9%,52.6%,27.3%
NC(N)=Nc1ccc(Oc2cccc(Oc3ccc(Cl)c(C(F)(F)F)c3)c2)cn1,-58.9% (active),-49.5% (active),-50.8% (active),-74.5% (active),-76.8% (active),75.8,-81.7% (active),-95% (active),79.8%,-6.8% (active),8.88% (active),73.9,-86.8% (active),-76.7% (active),-70.6% (active),-91.5% (active),-80.6% (active),-89.6% (active)
O=S(=O)(NCCCNc1nccc(-c2[nH]c(-c3ccccc3)nc2-c2ccc(Cl)c(O)c2)n1)c1cccc(F)c1,39.4%,41.1%,50.1%,85.4%,71.8%,105,57.9%,60.3%,96.2%,73.2%,49.9%,59.7,21.5%,92.5%,55.3%,35.4%,101%,60.5%
CC(=O)N(C)C1CCc2c(sc(NC(=O)c3ccc(C(C)(C)C)cc3)c2C(N)=O)C1 (stereo not drawn),9.43% (active),81.2%,73.8%,78.9%,41.7%,108,100%,83.7%,38.9%,79.6%,74%,88.2,83.7%,58.2%,59.8%,65.1%,108%,64.9%
C#C[C@]1(O)CC[C@H]2[C@@H]3CC=C4c5sc(-c6ccc7c(c6)OCO7)nc5CC[C@]4(C)[C@H]3CC[C@@]21C,16.9%,-15.3% (active),30.2%,36.3%,34.9%,52.3,34.8%,-13.2% (active),-9.35% (active),39.2%,41.5%,26.1,-6.66% (active),2.53% (active),-1.98% (active),-9.63% (active),34%,14%
O=C(/C=C/c1ccc(F)cc1)c1ccc(O)cc1,24.4%,23.9%,98.4%,103%,106%,110,114%,83.6%,107%,106%,93.9%,103,67%,81.4%,30.3%,-44.1% (active),112%,59.3%
CCCCCc1ccc(S(=O)(=O)Nc2cccc(-c3csc(NC(=O)CN4CCN(C)CC4)n3)c2)cc1,-4.74% (active),5.62% (active),95.9%,105%,81.4%,90.6,83.8%,75.3%,82.1%,93.1%,67.2%,93.4,45.3%,46.5%,26.2%,16.9%,14.8%,65.8%
